According to the supplement of paper PMC4100887:
± gives the standard deviation of the averaged measurements.

Assays:
IMR-90 = assay: relative cell viability (ATPlite) vs untreated control (fraction); higher = less toxic; settings: 1 µM; 72 h
K562 [1] = assay: as above; settings: 1 µM; 72 h
K562 [2] = assay: relative cell viability (ATPlite) vs untreated control, with imatinib (fraction); higher = less toxic; settings: 1 µM; 72 h; imatinib 0.125 µM

Row | SMILES | relative cell viability (IMR-90) | relative cell viability (K562 [1]) | relative cell viability (K562 [2])
1 | CN(C)CCCn1cc(C2=C(c3c[nH]c4ccccc34)C(=O)NC2=O)c2ccccc21 [Bisindolylmaleimide I] | 0.895 ± 0.12 | 0.169 ± 0.052 | 0.137 ± 0.042
2 | O=c1cc(N2CCNCC2)oc2c(-c3ccccc3)cccc12 | 0.987 ± 0.049 | 0.828 ± 0.11 | 0.76 ± 0.034
3 | Cc1ncc2ccccc2c1C#N [4-Cyano-3-methylisoquinoline] | 0.955 ± 0.066 | 0.917 ± 0.06 | 0.828 ± 0.032
4 | NC(=O)Nc1sc(-c2ccccc2)cc1C(N)=O [IKK-2 Inhibitor VI] | 0.942 ± 0.1 | 0.861 ± 0.097 | 0.695 ± 0.056
5 | OCC(O)CCO/N=C1\C(c2c(O)[nH]c3ccccc23)=Nc2ccccc21 (centres undefined) [Indirubin Derivative E804] | 0.974 ± 0.098 | 0.753 ± 0.058 | 0.644 ± 0.071
6 | Cn1sc(=O)n(Cc2ccccc2)c1=O [GSK-3b Inhibitor I] | 0.98 ± 0.13 | 0.793 ± 0.027 | 0.704 ± 0.031
7 | Oc1cccc(-c2nc(N3CCOCC3)c3oc4ncccc4c3n2)c1 | 0.958 ± 0.099 | 0.741 ± 0.015 | 0.513 ± 0.045
8 | Cc1ccc(NC2=CC(=O)c3sc(C)nc3C2=O)cc1 [Cdk4 Inhibitor III] | 0.997 ± 0.032 | 0.782 ± 0.1 | 0.685 ± 0.14
